# Among all 53,000 sequences or so, about 3,700 (7%) were called active. This excerpt belongs to a sample that is enriched for actives. Unmarked numbers belong to inactive results.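 Rule for the calls: active = gene knockdowns whose robust z-score for IL-1 alpha signal is at least 2 or at most -2, so actives lie on both sides; inactive = the rest.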
# Test: Components of the Cytosolic LPS Sensing Pathway: Gene Identification via Genome-wide siRNA Screen;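 note: robust z of the log signal after scaling to non-targeting control siRNA wells of the plate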
# Conditions: RAW264.7 macrophages, IL-1a HTRF, actives lie on both sides, screened at 100 nM (by protocol), cells primed 5 h with Pam3CSK4 first
# Procedure, shortened: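 Knockdown: 100 nM siRNA, 48h, RAW264.7. Stimulation: Pam3CSK4 5 h, then LipidA via TransIT-TKO 24 h. Output: supernatant IL-1a HTRF, negative-control-normalized, log robust z-score; viability by CellTiter-Glo.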
row,Sequence,z-score
1,GGGAAUAGCAAACUUAUCUTT against Nfil3,-0.688
2,CCAUUCUCCUCAGAUACUCTT against Slc25a17,-1.38
3,CCUCCUGACUACAAGAACUTT against Utp14a,0.911
4,CGACAAUCGACAAUCGUGCTT against Acta1,-0.817
5,CCUCCAGAGUAUUGUCUAGTT against Ppfia3,1.26
6,GGCGUGUGCAAGAAAAUCGTT against Cacng3,2.53 (active)
7,GGAAGCAGAGCAGCUGUUUTT against Skiv2l,-0.567
8,GGGUAGGAAACAAACACAGTT against Cox11,-0.234
9,GGAGAUUGUGGAAAUGCUUTT against Skiv2l,0.459
10,GCAGCCUAUGGAAGAUCACTT against Tle4,2.8 (active)
11,GGUCUUCGACACCAUUAACTT against Wipi2,0.947
12,GGUAACUAUGAAGAGAUCATT against Neu2,0.312
13,GCUCCGGAAAUUGGCAUCATT against Ppp1r10,-1.5
14,GGAGAAGAAGAAAAAGUCATT against BC005537,-0.495
15,GGCAAAACAUGCUUGGACCTT against Zfp687,2.31 (active)
16,CGGUACAAAUGAUUUCUGATT against Pcolce2,2.04 (active)
17,GGCCAGAAGAACUAACAGUTT against Cept1,-0.11
18,GGACAUAAUCAAAGACAUCTT against Ddc,1.15
19,GCGAUGAUGUGCUUAUGUCTT against Zfp341,0.735
20,GGUCCAAUUACUGAAGGUUTT against Spaca7,2.09 (active)
21,GGUUCCUAAGGAUGAACUUTT against Akr1c14,-0.186
22,GGGCUACACUUCUGUCUACTT against Nanos3,-1.26
23,CUCUCGAACAAUCAACCACTT against Olfr315,2.05 (active)

row,Sequence,z-score
1,GGAGAAGGAUCUGAACGAGTT against Nog,-1.24
2,CCUGAUCCUCAGUUUGGUGTT against Prl,0.129
3,GGAUCUUGAUCCACAUCUCTT against Padi6,-2.47 (active)
4,CCCUACUAUUGACGAAAACTT against Hpn,1.66
5,CGAAUAGGGAGCCAUAAGATT against Tubb6,1.66
6,GGUGAUUUAUUCAGUUCAATT against Lmbrd2,-1.13
7,GGUAUCCACUGUGCCAACCTT against Ush2a,-0.343
8,GGUACUCACAUCUCCAAAGTT against Zfp948,-0.881
9,GGUUUUAUUUGGGAUUAGCTT against Arfgap2,0.327
10,GGUGAAGCCAGUUUCUUUATT against Traf3ip2,0.107
11,GGAUCUGUGAGAAUCAUAGTT against Rabgap1l,-2.24 (active)
12,GCCACGGCCAGUAAAACAUTT against Cdcp1,0.335
13,GGCCCAGCAAAAAAAGAAGTT against Usp46,-0.397
14,CGAGAAGAACUGUGUAAAGTT against Vldlr,-0.184
15,GGAAAAUAGGGCGACAAAUTT against Tdrd7,0.673
16,GGAGAAGAAGUGCUUCCCUTT against Gls2,-2.81 (active)
17,CCAUGUACCAGAUUAAGUATT against Krt8,1.16
18,CCACUUUAAAGGCUCUUCUTT against H3c8,-2.17 (active)
19,GGCAUACCUGGAGAAGUGUTT against Prr5l,-2.31 (active)
20,CCUAUCCAGAUGUCAUUAATT against Hoxa11,0.849
21,GGUUCAUCAAACUUGCUUGTT against Olfr1312,0.569
22,GGAAUUUUCUUCAUUUGGATT against Pabpc5,-0.878
23,CCAAGAUUAACCAUAACACTT against Mrpl50,0.017

row,Sequence,z-score
1,GCUCUACAGUAGAACAAACTT against Efcab5,1.18
2,GCAAUAUGUGACAAACUUCTT against Ptpn22,2.06 (active)
3,GGAUUCCAGAGAAAUGUGATT against Lrrc66,-2.62 (active)
4,GCCAUAUGGGCAGAUGUUUTT against Sec24b,-0.682
5,CGGUUUCUUACCAGCAAUUTT against Mgmt,-0.237
6,GGGAUCAAUGCUUAAUACATT against Zfp2,1.1
7,GCAUACCGGAUAAACUGAATT against Apoc1,-0.916
8,GGCCUACGAGAGGCAAAAATT against Hnf1a,-2.05 (active)
9,GGAACAAGAGAGGACAAGUTT against Papss2,0.555
10,GCUAGUUUCCGUCGCUUUGTT against Cpeb4,0.555
11,CCCUAGAAUUAUAUCCUGUTT against Col4a1,-0.494
12,GCUAUGCAAAUGGUGUCAATT against Fcnb,-0.147
13,GGACAUCCUCUUACAGUGGTT against Zg16,0.333
14,GGAGUGAGACAAGUGUAUGTT against Sprr1a,-0.0345
15,CCAGGAGUCGAGUGAUGGUTT against Rtl1,0.886
16,GGACUGAUAUCAUUUCUGATT against Flacc1,-1
17,GGGCUGUUAUUUCAAGAAATT against Galnt13,-0.173
18,GGAUGAGAACAACUCUGCUTT against Lrtm2,0.439
19,CCGGAAACUUCCUACGUGUTT against Cbln1,-0.424
20,GGCAAAGAAUUCAAUCGGATT against Atp2b2,-0.235
21,CGCAGUAGCGAAGAAUUACTT against Sel1l3,2.46 (active)
22,GGGAUCUUACAUGCCACCATT against Olfr1231,-0.000779
23,CCACGGAGACAACUUAGUATT against Scfd2,0.568
